Data: PubChem BioAssay (NCATS)
Results filed as inconclusive are left out. Where a call stands in place of a potency, no number is given. Activity calls are given as the source filed them. The call rests on the fitted dose curve; in most records, active means well fitted inhibition curve with a large enough effect; inconclusive means small, poorly fitted or top-dose-only effect; inactive means flat fitted curve, though single readings scatter.

Experiments:
Experiment in all cases: qHTS profiling for inhibitors of Plasmodium falciparum proliferation (AID 504749); further: nearly all actives have a fitted effect of over 60% in size
Conditions in all cases: P. falciparum in erythrocytes, SYBR Green DNA, 72 h; series mostly up to 28.7 µM
3D7 = system: 3D7
Method in brief: (§1)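 Each compound contacts P. falciparum-infected red blood cells for 72 h at 37 C; lysis buffer (Tris, EDTA, saponin, Triton X, SYBR Green I) is added and fluorescence measured next morning; values normalized to controls.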

7G8 = system: 7G8
Method in brief: as §1

ATS95 = system: ATS95
Method in brief: as §1

C2A = system: C2A
Method in brief: as §1

CP191 = system: CP191
Method in brief: as §1

CP247 = system: CP247
Method in brief: as §1

CP250 = system: CP250
Method in brief: as §1

CP256 = system: CP256
Method in brief: as §1

CP260 = system: CP260
Method in brief: as §1

CP266 = system: CP266
Method in brief: as §1

CP297 = system: CP297
Method in brief: as §1

CP335 = system: CP335
Method in brief: as §1

DIV17 = system: DIV17
Method in brief: as §1

GB4 = system: GB4
Method in brief: as §1

P93_24 = system: P93_24
Method in brief: as §1

P94_40 = system: P94_40
Method in brief: as §1

PAD = system: PAD
Method in brief: as §1

PC26 = system: PC26
Method in brief: as §1

TAB113 = system: TAB113
Method in brief: as §1

TAB165 = system: TAB165
Method in brief: as §1
Potency means the concentration at half of the fitted maximal effect.

SMILES | Potency (3D7) | Potency (7G8) | Potency (ATS95) | Potency (C2A) | Potency (CP191) | Potency (CP247) | Potency (CP250) | Potency (CP256) | Potency (CP260) | Potency (CP266) | Potency (CP297) | Potency (CP335) | Potency (DIV17) | Potency (GB4) | Potency (P93_24) | Potency (P94_40) | Potency (PAD) | Potency (PC26) | Potency (TAB113) | Potency (TAB165)
CC(C)C[C@@H](NC(=O)[C@@H](Cc1ccccc1)NC(=O)c1cnccn1)B(O)O | 0.112 µM (active) | 0.0398 µM (active) | 0.112 µM (active) | 0.112 µM (active) | 0.1 µM (active) | 0.126 µM (active) | 0.126 µM (active) | 0.141 µM (active) | 0.1 µM (active) | 0.379 µM (active) | 0.379 µM (active) | 0.107 µM (active) | 0.426 µM (active) | 0.12 µM (active) | 0.158 µM (active) | 0.126 µM (active) | 0.141 µM (active) | 0.338 µM (active) | 0.1 µM (active) | 0.0708 µM (active)
O=C1NC(=O)C2C3C=CC(C3)C12 (stereo not given) | inactive | inactive | inactive | inactive | inactive | inactive | inactive | inactive | inactive | inactive | inactive | inactive | inactive | inactive | inactive | inactive | inactive | inactive | inactive | inactive
C=C1C(n2cnc3c(=O)[nH]c(N)nc32)C[C@H](O)[C@H]1CO (stereo not given in full) |  | 12.6 µM (active) |  | inactive | inactive | inactive |  |  |  | inactive | inactive |  |  |  |  | inactive | inactive |  | inactive | inactive
O=C(O)Cc1sc(-c2ccc(Cl)cc2)nc1-c1ccccc1 | inactive | inactive | inactive | inactive | inactive | inactive | inactive | inactive | inactive | inactive | inactive | inactive | inactive | inactive | inactive | inactive | inactive | inactive | inactive | inactive
C[N+]12CCCC[C@@H]1CCC(=C(c1cccs1)c1cccs1)C2 (stereo not given in full) | 12.6 µM (active) | 7.94 µM (active) |  |  | 8.91 µM (active) | 10 µM (active) |  |  | 11.2 µM (active) |  |  | 12 µM (active) | 10.7 µM (active) | 7.57 µM (active) | 7.94 µM (active) | 7.94 µM (active) | 11.2 µM (active) | 15.1 µM (active) | 11.2 µM (active) | 12.6 µM (active)
C[C@@H]1CC2C3CCC4=CC(=O)C=C[C@]4(C)[C@@]3(F)[C@@H](O)C[C@]2(C)[C@@]1(O)C(=O)COC(=O)c1cccc(S(=O)(=O)O)c1 (stereo not given in full) | inactive |  | inactive | inactive | inactive | inactive | inactive | inactive | inactive | inactive | inactive | inactive | inactive | inactive | inactive | inactive | inactive | inactive | inactive | inactive
CO/N=C(/C(=O)N[C@@H]1C(=O)N2C(C(=O)O)=C(CSc3nnnn3C)CS[C@H]12)c1csc(N)n1 | inactive | inactive | inactive | inactive | inactive | inactive | inactive | inactive | inactive |  | inactive | inactive | inactive | inactive | inactive | inactive | inactive | inactive | inactive | inactive
CCC(C(=O)C(C)C(O)C(C)CCc1ccc(C)c(O)c1C(=O)O)C1OC(CC)(C2CC[C@@](O)(CC)C(C)O2)CC1C (stereo not given in full) | 0.447 µM (active) | 0.501 µM (active) | 0.891 µM (active) | 0.794 µM (active) | 0.708 µM (active) | 0.794 µM (active) | 1 µM (active) | 1 µM (active) | 0.631 µM (active) | 1.35 µM (active) | 0.601 µM (active) | 0.426 µM (active) | 0.849 µM (active) | 0.757 µM (active) | 0.794 µM (active) | 0.316 µM (active) | 1.26 µM (active) | 0.849 µM (active) | 0.891 µM (active) | 0.355 µM (active)
COc1cc(/C=C2\CCC/C(=C\c3ccc(O)c(OC)c3)C2=O)ccc1O | 11.2 µM (active) | 2 µM (active) | 10 µM (active) |  | 10 µM (active) | 8.91 µM (active) | 10 µM (active) |  | 12.6 µM (active) |  | 13.5 µM (active) | 12 µM (active) | 9.53 µM (active) | 12 µM (active) | 12.6 µM (active) | 12.6 µM (active) | 7.08 µM (active) | 10.7 µM (active) | 8.91 µM (active) | 12.6 µM (active)
OC[C@@H](O)C(O[C@@H]1O[C@@H](CO)[C@H](O)[C@H](O)[C@H]1O)[C@H](O)[C@@H](O)CO (stereo not given in full) | inactive | inactive | inactive |  | inactive | inactive | inactive | inactive | inactive | inactive | inactive | inactive | inactive | inactive | inactive | inactive | inactive | inactive | inactive | inactive
COC(=O)C1C2CC3c4[nH]c5cc(OC)ccc5c4CCN3CC2CC(OC)C1OC (stereo not given) | inactive |  | inactive | inactive | inactive | inactive | inactive | inactive | inactive | inactive | inactive | inactive |  | inactive | inactive | inactive | inactive | inactive | inactive | inactive
CC(=O)O[C@]1(C(C)=O)CCC2C3CCC4=CC(=O)CCC4(C)C3(F)C(O)CC21C (stereo not given in full) | inactive |  | inactive | inactive | inactive | inactive | inactive | inactive | inactive | inactive | inactive | inactive | inactive | inactive | inactive | inactive | inactive | inactive | inactive | inactive
CCCCCOC(=O)Nc1nc(=O)n(C2O[C@H](C)[C@@H](O)[C@@H]2O)cc1F (stereo not given in full) | inactive | inactive | inactive | inactive | 8.91 µM (active) |  | inactive |  | inactive | inactive | inactive | inactive | inactive | inactive | inactive | inactive | inactive | inactive | inactive | inactive
CC1(C)O[C@@H]2C[C@H]3[C@@H]4CCC5=CC(=O)C=C[C@]5(C)[C@H]4C(O)C[C@]3(C)[C@]2(C(=O)CO)O1 (stereo not given in full) | inactive |  | inactive | inactive | inactive | inactive | inactive | inactive |  |  | inactive | inactive |  |  |  | inactive |  | inactive | inactive | 
CCCSS/C(CCO)=C(/C)N(C=O)Cc1cnc(C)nc1N | inactive |  | inactive | inactive | inactive | inactive | inactive | inactive | inactive | inactive | inactive | inactive | inactive |  | inactive | inactive | inactive | inactive | inactive | 
C[C@]12CC[C@@H]3c4ccc(O)cc4C[C@@H](CCCCCCCCCS(=O)CCCC(F)(F)C(F)(F)F)C3[C@@H]1CC[C@@H]2O (stereo not given in full) | 10 µM (active) | 1.78 µM (active) | 8.91 µM (active) | 10 µM (active) | 7.94 µM (active) |  |  |  | 8.91 µM (active) | inactive | 4.26 µM (active) | 13.5 µM (active) | 4.78 µM (active) | 9.53 µM (active) | 2.24 µM (active) | 5.62 µM (active) | 3.98 µM (active) | 3.38 µM (active) | 4.47 µM (active) | 2.24 µM (active)
CC(=O)CC(c1ccccc1)C1C(=O)Oc2ccccc2C1=O (stereo not given) | inactive | inactive |  | inactive | inactive | inactive | inactive | inactive | inactive | inactive | inactive | inactive | inactive | inactive | inactive | inactive | inactive | inactive | inactive | inactive
CC(=O)OC1C([N+]2(C)CCCCC2)C[C@H]2C3CC[C@H]4C[C@H](OC(C)=O)C([N+]5(C)CCCCC5)CC4(C)C3CCC12C (stereo not given in full) | inactive | inactive | inactive | inactive | inactive | inactive | inactive | inactive | inactive |  | 6.01 µM (active) |  |  |  | inactive | inactive | inactive | 16.9 µM (active) | inactive | inactive
CC(=O)C1(O)Cc2c(O)c3c(c(O)c2C(OC2CC(N)C(O)C(C)O2)C1)C(=O)c1c(O)cccc1C3=O (stereo not given) | 3.16 µM (active) | 0.708 µM (active) | 6.31 µM (active) | 8.91 µM (active) | 5.01 µM (active) | 5.01 µM (active) | 11.2 µM (active) | 10 µM (active) | 3.98 µM (active) | 15.1 µM (active) |  | 5.36 µM (active) | 5.36 µM (active) | 6.75 µM (active) | 6.31 µM (active) | 5.01 µM (active) | 10 µM (active) | 5.36 µM (active) | 6.31 µM (active) | 4.47 µM (active)
C=C(CC[C@@H](C)[C@H]1CCC2[C@]1(C)CC[C@]13C[C@@]14CCC(OC(=O)/C=C/c1ccc(O)c(OC)c1)C(C)(C)[C@@H]4CC[C@@]23C)C(C)C (stereo not given in full) | inactive |  | inactive | inactive | inactive | inactive | inactive | inactive | inactive | inactive | inactive | inactive | inactive | inactive | inactive | inactive | inactive | inactive | inactive | inactive
C[C@]12C=CC(=O)N[C@@H]1CC[C@@H]1C2CC[C@]2(C)C(C(=O)Nc3cc(C(F)(F)F)ccc3C(F)(F)F)CC[C@@H]12 (stereo not given in full) | 5.62 µM (active) | 2 µM (active) |  | inactive | inactive | inactive | inactive | inactive | 5.01 µM (active) | inactive |  | 3.79 µM (active) |  |  | inactive | inactive | inactive | inactive | inactive | 
Cc1c(C)c2c(c(C)c1O)CCC(C)(CCCC(C)CCCC(C)CCCC(C)C)O2 (stereo not given) | inactive |  | inactive | inactive | inactive | inactive | inactive | inactive | inactive | inactive |  | inactive | inactive | inactive | inactive | inactive | inactive | inactive | inactive | inactive
Cc1cc2nc3c(=O)[nH]c(=O)nc-3n(CC(O)C(O)C(O)COP(=O)(O)O)c2cc1C (stereo not given) | inactive | inactive | inactive | inactive |  |  | inactive | inactive | inactive | inactive | inactive | inactive | inactive | inactive | inactive | inactive | inactive | inactive | inactive | inactive
Clc1ccc(CS[C@@H](Cn2ccnc2)c2ccc(Cl)cc2Cl)cc1 | 2.82 µM (active) | 0.562 µM (active) | 3.55 µM (active) |  | 3.55 µM (active) |  |  |  |  |  | 3.22 µM (active) | 1.28 µM (active) | 5.1 µM (active) | 3.61 µM (active) | 1.26 µM (active) | 3.55 µM (active) | 3.16 µM (active) |  |  | 0.708 µM (active)
